Laboratory results reported in publication PMC5540273 (PLoS ONE, 2017).

Experiments:
Conditions in all cases: concentration: 1 μM, replicates: in singlicate; n = 1
[1] = system: JAK1(JH2domain-pseudokinase)
[2] = system: JAK2(JH1domain-catalytic)
[3] = system: JAK3(JH1domain-catalytic)
JNK1 = system: T1, JNK1
T1 construct: gene MAPK8

JNK2 = system: T2, JNK2
T2 construct: gene MAPK9

JNK3 = system: T3, JNK3
T3 construct: gene MAPK10

KIT-autoinhibited = system: KIT-autoinhibited
KIT = system: KIT
LATS1 = system: LATS1
LATS2 = system: LATS2
LCK = system: LCK
LIMK1 = system: LIMK1
LIMK2 = system: LIMK2
LKB1 = system: T4, LKB1
T4 construct: gene STK11

LOK = system: T5, LOK
T5 construct: gene STK10

LRRK2 = system: LRRK2
LTK = system: LTK
LYN = system: LYN
LZK = system: T6, LZK
T6 construct: gene MAP3K13

MAK = system: MAK
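Note: KINOMEscan kinase panel screen.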

Row | SMILES | %Inh [1] [%] | %Inh [2] [%] | %Inh [3] [%] | %Inh (JNK1) [%] | %Inh (JNK2) [%] | %Inh (JNK3) [%] | %Inh (KIT-autoinhibited) [%] | %Inh (KIT) [%] | %Inh (LATS1) [%] | %Inh (LATS2) [%] | %Inh (LCK) [%] | %Inh (LIMK1) [%] | %Inh (LIMK2) [%] | %Inh (LKB1) [%] | %Inh (LOK) [%] | %Inh (LRRK2) [%] | %Inh (LTK) [%] | %Inh (LYN) [%] | %Inh (LZK) [%] | %Inh (MAK) [%]
1 | O=C(Nc1ccccc1F)NC1CCN(c2ccnc(Nc3ccc(F)cc3)n2)CC1 [GSK1379800] | 0 | 0 | 0 | 3 | 0 | 0 | 0 | 7 | 0 | 3 | 5 | 0 | 28 | 0 | 0 | 0 | 0 | 0 | 21 | 23
2 | Cl.Cl.NCC(C(=O)Nc1cc(Br)c(-c2ccnc3[nH]ccc23)s1)c1ccccc1 (stereo not drawn) [GSK1269851] | 0 | 78 | 100 | 15 | 7 | 0 | 2 | 12 | 62 | 80 | 28 | 27 | 0 | 78 | 0 | 20 | 0 | 0 | 0 | 1
3 | O=c1[nH]cc(-c2ccc(N3CCOCC3)cc2)c2sc(-c3cn[nH]c3)cc12 [GSK2276055] | 77 | 100 | 39 | 24 | 14 | 10 | 22 | 76 | 0 | 62 | 9 | 0 | 0 | 0 | 0 | 0 | 5 | 0 | 0 | 30
4 | c1ccc(Oc2ccc(Nc3ccnc4cc(-c5ccc(CNCCN6CCOCC6)o5)ccc34)cc2)nc1 [GW567145] | 0 | 7 | 0 | 18 | 2 | 0 | 4 | 79 | 8 | 0 | 78 | 0 | 0 | 20 | 30 | 20 | 0 | 28 | 32 | 0
5 | CC(=O)N1CCN(c2ccc(Nc3nccc(-c4sc(C(C)C)nc4-c4cccc(NS(=O)(=O)c5cccc(Cl)c5)c4)n3)cn2)CC1 [GSK1660437] | 0 | 40 | 82 | 13 | 16 | 11 | 0 | 96.1 | 0 | 0 | 98.6 | 98.4 | 100 | 0 | 96.8 | 24 | 23 | 74 | 29 | 35
6 | CCS(=O)(=O)c1ccc(OC)c(Nc2nccc(-c3c(-c4cccc(NC(=O)c5c(F)cccc5F)c4)nn4ncccc34)n2)c1 [GSK326180] | 0 | 0 | 0 | 32 | 68 | 46 | 0 | 32 | 0 | 2 | 56 | 23 | 3 | 0 | 92.1 | 0 | 19 | 30 | 0 | 15
7 | O=C(Nc1cccc(-c2nn3ccccc3c2-c2ccnc(Nc3cccc(F)c3)n2)c1)c1c(F)ccc(F)c1Cl [GSK357952] | 0 | 25 | 0 | 11 | 23 | 19 | 0 | 98.2 | 0 | 49 | 99.1 | 43 | 0 | 0 | 97.6 | 32 | 10 | 83 | 0 | 22
8 | COc1cc(Nc2nccc(-c3c(-c4cccc(NC(=O)c5c(F)cccc5F)c4)nn4ccccc34)n2)cc(OC)c1OC [GSK323521] | 0 | 11 | 0 | 12 | 15 | 3 | 23 | 100 | 0 | 11 | 23 | 2 | 12 | 0 | 85 | 0 | 26 | 28 | 0 | 9
9 | Cc1ccc(S(=O)(=O)Nc2ccc(Nc3nccc(Nc4cccc5[nH]ncc45)n3)cc2)cc1 [GSK581271] | 16 | 68 | 3 | 44 | 27 | 29 | 0 | 85 | 0 | 0 | 39 | 13 | 0 | 0 | 0 | 23 | 10 | 0 | 0 | 12
